From PubChem BioAssay (NCI) come the findings set out here.

SMILES strings stand for the structures. Compounds without any hit were thinned out: in the full panel of roughly 83,000, 20% have a hit.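 How to read the values: 0–100, growth inhibition (40 = 60% inhibited); 0, no net growth; -100 to 0, cell death (-40 = 40% of starting cells died; -100 = all dead).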 Unmarked numbers belong to inactive results. Calls of active or inactive are those of the source. The calls were made as follows: active = growth percent below 10; inactive = the rest.

Test in all cases: NCI-60 one-dose screen, 48 h (100 = growth as untreated, 0 = no growth, -100 = all killed)
Holding throughout (settings): 10 µM unless noted

Assay [1] has as its system SK-MEL-2 melanoma.
Assay [2] deals with EKVX NSCLC.
Assay [3] has as its system SN12C renal.
The subject of assay [4] is UO-31 renal.
The subject of assay [5] is TK-10 renal.
For assay [6], the system named is ACHN renal.
The test system of assay [7] is CCRF-CEM leukemia.
Assay [8] deals with MOLT-4 leukemia.
Assay [9] has as its system SR leukemia.
For assay [10], the system named is RPMI-8226 leukemia.
The subject of assay [11] is OVCAR-8 ovarian.
Assay [12] has as its system OVCAR-5 ovarian.
Assay [13] relates to SK-OV-3 ovarian.
Assay [14] relates to HS 578T breast.
Assay [15] has as its system NCI/ADR-RES ovarian.
Assay [16] deals with CAKI-1 renal.
Assay [17] has as its system A498 renal.
The subject of assay [18] is OVCAR-4 ovarian.
For assay [19], the system named is IGROV1 ovarian.
The subject of assay [20] is OVCAR-3 ovarian.

Regarding `Oc1ccccc1/C=N/N1CCCCCC1`, the growth in assay [1] was 103%; in assay [2] it was 115%; in assay [3] it was 93.6%; in assay [4] it was 83.1%; in assay [5] it was 103%; in assay [6] it was 105%. Moreover, the growth in [7] is 76%; in assay [8] it was 95.1%; in assay [9] it was 99.3%; in assay [10], 99.6%; in assay [11], 116%; in [12], 105%. In addition, the figures for the growth in assay [13], in assay [14] and in assay [15] were 112%, 114% and 101%, respectively.
Take `COc1cc(NC(=O)NCc2ccco2)ccc1-c1ccc(NC(=O)NCc2ccco2)cc1OC`: the growth in [1] was 76.3%; in assay [2], 73%; in [3], 69.4%; in assay [4], 73.4%; in assay [5], 37.7%; in [16], 105%. The growth in [17] is 65.8%; in [7], 61.3%; in assay [8], 62.5%; in assay [9], 55.6%; in [10], 65.2%; in [11], 36.7%. Besides, the growth in assay [12] was 96.5%; in assay [18] it was 60.9%; in [13] it was 69.9%; in [19], 72.9%; in assay [20] it was 74%; in [14] it was 59.4%. Further, the growth in [15] is 91.2%.
On to `Nc1nc(Nc2ccccc2SSc2ccccc2Nc2nc(N)nc(-c3ccc(I)cc3)n2)nc(-c2ccc(I)cc2)n1`, for which the growth in assay [1] is 103%; in assay [2] it was 52.2%; in [3], 23.4%; in assay [4] it was -92.2% (active); in [5] it was 104%; in assay [6], 19.2%. Moreover, the growth in assay [16] was 59.7%; in assay [7] it was 50.3%; in assay [8], 71.7%; in assay [9], 13.9%; in [10] it was 61.4%; in assay [11], 60.2%. The growth is 84.9% in assay [12]; 116% in [13]; 50.3% in assay [19]; 94.1% in assay [20]; 89.1% in assay [14]; 49.6% in assay [15].
Turning to `COc1ccc(/C=C/C(=O)c2cccc(NS(C)(=O)=O)c2)cc1`, the growth in assay [1] was 114%; in assay [2] it was 94.6%; in assay [3], 82.8%; in assay [4], 48.6%; in assay [5], 92.2%; in [6], 93.4%. In addition, the growth in assay [17] was 101%; in [7], 1.69% (active); in assay [8], 40.8%; in [9] it was -10.2% (active); in assay [12], 94.9%; in assay [18] it was 81.5%. The growth in assay [13] is 110%; in assay [19], 7.92% (active); in assay [20], 78.1%; in assay [14], 83.2%; in [15], 85.2%.
For the molecule `CNNc1ncnc2c1cnn2-c1ccc(S(N)(=O)=O)cc1`, the growth in assay [1] is 98.3%; in assay [2] it was 106%; in assay [3] it was 105%; in assay [4], 94.3%; in assay [5], 102%; in [6], 93%. Also, the growth in assay [17] was 112%; in [7] it was 81.6%; in assay [8], 86.6%; in [9] it was 65.6%; in assay [10] it was 94%; in assay [11], 81.8%. For the same molecule, the growth in assay [12] was 99.8%; in [18], 106%; in assay [13], 115%; in assay [19] it was 104%; in [20], 87.7%; in assay [14] it was 104%. The growth in assay [15] was 87%.
Take `O=C(Nc1nc(-c2ccc(Cl)cc2)cs1)c1cc(-c2ccc(Br)cc2)nc2ccc(Cl)cc12`: the growth was 22.8% in assay [1]; 77.3% in assay [2]; 35.8% in assay [3]; 34.7% in assay [4]; 130% in [5]; 63.6% in assay [6]. Besides, the growth was 81.4% in [16]; 39.2% in assay [7]; 18.5% in [8]; 15.4% in [9]; 16.1% in assay [10]; 106% in [12]. Besides, the growth is 47.3% in assay [18]; 86.6% in [13]; 30.8% in assay [19]; 10% in assay [20]; 49.4% in assay [14]; 8.07% (active) in assay [15].
As to `CCSc1nc(Nc2ccc(S(=O)(=O)Nc3ccon3)cc2)c(C#N)c(-c2cccc(Br)c2)n1`, the growth is 119% in assay [1]; 87.7% in assay [2]; 99.2% in assay [3]; 102% in assay [4]; 91.3% in assay [6]; 87.8% in assay [16]. Further, the growth was 93.7% in assay [17]; 77.7% in assay [7]; 72.6% in assay [8]; 93.7% in [9]; 79.3% in assay [10]; 91.2% in assay [11]. Moreover, the growth in assay [12] is 89.6%; in assay [18], 103%; in [13], 99.1%; in assay [19] it was 122%; in [20], 117%; in assay [14], 105%.
Turning to `Cc1onc(-c2ccccc2Cl)c1C(=O)N[C@@H]1C(=O)N2[C@@H]1SC(C)(C)[C@@H]2C(=O)O`, the growth in assay [1] was 110%; in [2] it was 104%; in [3], 103%; in [4], 80.4%; in assay [6] it was 104%; in [16] it was 96.6%. Also, the growth in assay [17] was 114%; in assay [7], 96.6%; in assay [8], 90.5%; in assay [9] it was 91.6%; in assay [10], 95.4%; in assay [11], 106%. Also, the growth was 115% in assay [12]; 110% in assay [18]; 104% in assay [13]; 101% in [19]; 118% in assay [20]; 114% in assay [14]. Moreover, in assay [15], the growth was 109%.
For the molecule `O[N+]1=CC=CCC1=S.On1ccccc1=S.[Zn]`, the growth in assay [1] is -67.8% (active); in assay [2], -84.4% (active); in [3], -82.4% (active); in assay [4] it was -97.9% (active); in assay [6], -91.2% (active); in assay [16], -85.6% (active). The growth is -83.4% (active) in assay [17]; -34.5% (active) in assay [7]; -36.1% (active) in [8]; -4.29% (active) in assay [9]; -32.6% (active) in [10]; -50.4% (active) in assay [11]. Moreover, the growth in [12] is -83.1% (active); in assay [18] it was -95.6% (active); in assay [13], -96.6% (active); in [19] it was -81.2% (active); in assay [20], -97.4% (active); in assay [14], 7.55% (active). Also, in [15], the growth is -46.8% (active).
